# Laboratory results as given in PubChem BioAssay AID1251 (SRMLSC, 2008).
# Values joined by “and” are separate entries in the source; they are usually repeats but may differ in a detail not shown here. Equal values may be shown once. Screen size: about 200,000 compounds; about 720 (0.36%) were called active. The sample holds actives, similar compounds and a random draw of the others, so the mix is not that of the screen. Cut-off read from the data, not from the text of the source: active = inhibition above about 30%; inactive = the rest, inconclusive results apart.
# Assay: antivirals against arbovirus infection, primary screen, cell-based, full library, 10K replicate subset (AID 1251)
# [1] = arbovirus infection cell-based antiviral screen, at 10 µM, stronger effect = higher value
compound,measurement,setting,value
CC(=O)N1CCN(S(=O)(=O)c2c(F)cc(F)c(Cl)c2F)CC1,inhibition,[1],6.03% (inactive)
COc1ccccc1N1CCN(C(=O)c2cc(-c3ccc(Cl)c(Cl)c3)on2)CC1,inhibition,[1],2.74% (inactive)
COc1ccccc1C(=O)Nn1c(-c2cccs2)nc2ccccc2c1=O,inhibition,[1],-3.21% (inactive)
CN(CC(=O)Nc1ccc(S(=O)(=O)N2CCCC2)cc1)Cc1ccc(Cl)c(Cl)c1,inhibition,[1],-4.82% (inactive)
Cc1ccc2nsnc2c1S(=O)(=O)N1CCCC1C(=O)O (stereo not given),inhibition,[1],1.07% (inactive)
CCOC(=O)N1CCN(C(=O)Cn2cnc3ccccc3c2=O)CC1,inhibition,[1],4.88% (inactive)
CCOc1cc(CNCc2ccccn2)ccc1OCC(=O)NC(C)(C)C,inhibition,[1],-2.89% (inactive)
CCOC(=O)C(=Cc1ccccc1OC)C(=O)OCC,inhibition,[1],1.92% (inactive)
COc1ccc(CCCc2nnc(SCc3nc4ccccc4c(=O)[nH]3)n2C)cc1,inhibition,[1],31.9% (active)
CC(=O)c1sc(NC(=O)c2ccc(C)cc2)nc1C,inhibition,[1],-4.42% (inactive)
COc1cccc(CNn2cn[nH]c2=S)c1OCc1ccccc1,inhibition,[1],-1.17% (inactive)
CCOc1ncccc1C(=O)N(C)CC(=O)Nc1ccc(F)cc1,inhibition,[1],-2.52% (inactive)
CCCCSc1[nH]c(=O)c(C(=O)OCC)cc1C#N,inhibition,[1],39.8% (active)
Cc1cc2ccccc2n1CCC(=O)O,inhibition,[1],4.57% (inactive)
Cc1cc(C)c2nc(SCC(=O)N(C)C3CCS(=O)(=O)C3)cc(C)c2c1 (stereo not given),inhibition,[1],-6.1% (inactive)
N#Cc1ccc(C(=O)Nc2nc(-c3cccs3)c(C(=O)C(F)(F)F)s2)cc1,inhibition,[1],2.83% (inactive)
CCN(C(=O)COC(=O)c1cc(S(=O)(=O)N2CCc3ccccc32)ccc1OC)C1CCS(=O)(=O)C1 (stereo not given),inhibition,[1],7.54% (inactive)
COc1ccc(CCn2ccc(O)c(Cc3ccc(Cl)cc3Cl)c2=O)cc1OC,inhibition,[1],5.76% (inactive)
CNCC(O)CN1CCN(c2ccccc2OC)CC1 (stereo not given),inhibition,[1],3.01% (inactive)
Cc1cc(=O)[nH]c(SCC(N)=O)c1C#N,inhibition,[1],4.32% (inactive)
O=C(CNCc1ccc(F)cc1)Nc1ccccc1-c1ccccc1,inhibition,[1],-16.4% (inactive)
CCNC(=S)N1CCN(c2ncccn2)CC1,inhibition,[1],-0.7% (inactive)
CCn1c(COc2c(C)cccc2C)nnc1SCc1nc2ccccc2c(=O)[nH]1,inhibition,[1],0.34% (inactive)
CCN(CC)CCNC(=O)c1ccc(NC(=O)c2c(F)cccc2Cl)cc1,inhibition,[1],-4.69% (inactive)
CN(C)CCCNC(=O)/C=C/c1ccc(OCc2c(F)cccc2Cl)cc1,inhibition,[1],-27.3% (inactive)
CCCCCOc1ccc(CSC2=NCCN2)cc1[N+](=O)[O-],inhibition,[1],-7.5% (inactive)
O=C(c1ccc2ccccc2n1)N1CCN(c2ccccc2Cl)CC1,inhibition,[1],36% (active)
CCOC(=O)C1=C(C)NC(=S)NC1c1cccs1 (stereo not given),inhibition,[1],-5% (inactive)
CCC(C)NCCOCCOc1ccc(Br)cc1C (stereo not given),inhibition,[1],-28.9% (inactive)
CCCn1c(N)c(C(=O)CSc2nc3ccccc3c(=O)n2-c2ccc(OC)cc2)c(=O)[nH]c1=O,inhibition,[1],30.7% (active)
C=CCn1nc(-c2ccccc2)c2c(C)onc2c1=O,inhibition,[1],4.65% (inactive)
Cc1nc(Nc2ccc(S(=O)(=O)N3CCCC3)cc2)c2nnn(Cc3ccccc3)c2n1,inhibition,[1],-12.5% (inactive)
Cc1ccc(Cl)c(NC(=O)CN2CCN(C=O)CC2)c1,inhibition,[1],5.23% (inactive)
CCSc1nnc(NC(=O)c2ccc(C)cc2)s1,inhibition,[1],33.2% (active)
Cc1ccc(N(CCC(=O)O)S(=O)(=O)c2cccc(C(F)(F)F)c2)cc1,inhibition,[1],5.45% (inactive)
CCOc1ccc(Br)cc1S(=O)(=O)Nc1cccc(S(=O)(=O)N(CC)CC)c1,inhibition,[1],2.51% (inactive)
O=C(CN1CCN(S(=O)(=O)/C=C/c2ccccc2)CC1)Nc1ccc(N2CCOCC2)cc1,inhibition,[1],-11% (inactive)
N#Cc1c(-c2ccc(F)cc2)nc(-c2ccccc2)[nH]c1=O,inhibition,[1],6% (inactive)
COc1ccc(C)cc1NC(=O)C(OC(=O)c1cccc(S(=O)(=O)N(C)c2ccccc2)c1)c1ccccc1 (stereo not given),inhibition,[1],2.04% (inactive)
CNC(=S)N1CCN(c2ccccn2)CC1,inhibition,[1],8.2% (inactive)
C=CCn1c(P(C)(=O)O)nc2ccccc21,inhibition,[1],-2% (inactive) and 0.03% (inactive)
Cc1ccc(CN2CCN(Cc3ccc4ncccc4c3)CC2CCO)cc1 (stereo not given),inhibition,[1],4.14% (inactive)
CCCCNC(=O)Nc1c(C)cc(SC#N)cc1C,inhibition,[1],-9.26% (inactive)
O=C(Nc1nc(-c2ccncc2)cs1)C1COc2ccccc2O1 (stereo not given),inhibition,arbovirus infection cell-based antiviral screen; at 10 µM; stronger effect = higher value,-2.24% (inactive)
same,inhibition,arbovirus infection cell-based antiviral screen; measured here: 10K subset replicate screen; at 10 µM; stronger effect = higher value,4.95%
O=C(Nc1nnc(SCc2ccc(Cl)cc2Cl)s1)C1COc2ccccc2O1 (stereo not given),inhibition,[1],30.9% (active)
O=C(Nc1nnc(SCc2c(Cl)cccc2Cl)s1)C1CCCO1 (stereo not given),inhibition,[1],-0.49% (inactive)
CC(=O)Nc1ccc(OCCC[n+]2cccc(C(=O)[O-])c2)cc1,inhibition,[1],1.68% (inactive)
CCN(c1ccc(NC(=O)COC(=O)CCc2nc3ccccc3n2-c2ccccc2)cc1)C(C)C,inhibition,[1],-15.1% (inactive)
Cc1c(Cl)cccc1NC(=O)Nc1ccc(C(=O)N2CCCC2)cc1,inhibition,[1],-2.79% (inactive)
O=C1N/C(=N\N=C\c2ccco2)SC1Cc1ccc(F)cc1 (stereo not given),inhibition,[1],29.1% (inactive)
O=C1NC(=Nc2ccc(Cl)cc2)SC1Cc1cccc(Cl)c1Cl (stereo not given),inhibition,[1],30.2% (active)
NC1=NC(=O)C(Cc2cccc(Cl)c2Cl)S1 (stereo not given),inhibition,[1],9.95% (inactive)
Cc1ccc(C)n1NC(=O)c1ccc([N+](=O)[O-])cc1,inhibition,[1],0.14% (inactive)
CCOC(=O)c1c(Cc2ccc(Cl)cc2)c[nH]c1C,inhibition,[1],-0.75% (inactive)
COc1cccc2c(O)cc(=O)n(C)c12,inhibition,[1],-3.62% (inactive)
Cc1nc(CNS(=O)(=O)c2ccc(Oc3ccccc3)cc2)cs1,inhibition,[1],10.3% (inactive)
Cc1nc(CNS(=O)(=O)c2cccnc2)cs1,inhibition,[1],32.7% (active)
Cc1ccc(S(=O)(=O)NCc2csc(C)n2)c(C)c1,inhibition,[1],12.2% (inactive)
N#C/C(=C\c1ccc(N2CCOCC2)o1)C(=O)N1CCOCC1,inhibition,[1],-2.38% (inactive)
N#Cc1c(NC(=O)CCCl)sc2c1CCCCC2,inhibition,[1],-2.94% (inactive)
N#Cc1c(NC(=O)C2CCCO2)sc2c1CCCCC2 (stereo not given),inhibition,[1],6.23% (inactive)
N#Cc1c(NC(=O)C2CC(Cl)=CCC2C(=O)O)sc2c1CCCCC2 (stereo not given),inhibition,[1],31.9% (active)
CC(=O)Nc1ccc(S(=O)(=O)NCC(=O)OCc2cc(=O)oc3ccc4ccccc4c23)cc1,inhibition,[1],2.02% (inactive)
Cc1cc(C)n2nc(C(=O)N(C)C(c3ccccc3)c3ccccc3)nc2n1,inhibition,[1],24.9% (inactive)
COc1cc(C(=O)NCc2ccc(-n3cccc3)cc2)cc(OC)c1OC,inhibition,[1],2.99% (inactive)
N#Cc1ccccc1Sc1ccccc1C(=O)OCC(=O)NC1CCCCC1,inhibition,[1],5.04% (inactive)
COC(=O)C1=C(NC(=O)C(C)(C)C)CCS1,inhibition,[1],2.37% (inactive)
Cc1ccnc(NS(=O)(=O)c2ccc(NC(=O)c3ccc(S(=O)(=O)N(C)C)cc3)cc2)n1,inhibition,[1],14.3% (inactive)
Cc1c(CCOC(=O)CC23CC4CC(CC(C)(C4)C2)C3)sc[n+]1Cc1ccc([N+](=O)[O-])cc1,inhibition,[1],-19.1% (inactive)
COC(=O)C1=C(C(=O)OC)C(c2cc([N+](=O)[O-])ccc2O)c2sc(=O)[nH]c2S1 (stereo not given),inhibition,[1],-2.76% (inactive)
Cc1ccc(NC(=O)c2ccccn2)cc1S(=O)(=O)N1CCOCC1,inhibition,[1],20% (inactive)
Cc1cccc(NC(=O)NC(=S)NC(=O)c2ccccc2)c1,inhibition,[1],10.4% (inactive)
CCC(=O)NCc1cc(-c2nn(C)c(=O)c3ccccc23)ccc1OC,inhibition,[1],-10.6% (inactive)
O=C(COC(=O)c1ccccc1F)Nc1cc(S(=O)(=O)N2CCOCC2)ccc1N1CCCC1,inhibition,[1],3.02% (inactive)
